For 40 compounds, inhibition results are on record in PubChem BioAssay.

Unmarked numbers belong to inactive results. How the calls were made is not given here.

As usually defined, the inhibition is the relative decrease from the control value, in per cent.

For this assay, the target named is Pantothenate synthetase (Mycobacterium tuberculosis (strain ATCC 25618 / H37Rv)) (UniProt P9WIL5). As to the kind of experiment: Recombinant Mtb pantothenate synthetase (PanC) inhibitors, coupled enzyme, confirmatory (AID 375).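 Further: 0% = full reaction with vehicle and 100% = no enzyme background.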 Particulars: coupled enzyme assay; at 10 µM, stronger effect = higher value.
Chain of Pantothenate synthetase (Mycobacterium tuberculosis (strain ATCC 25618 / H37Rv)) (P9WIL5 whole entry, looked up): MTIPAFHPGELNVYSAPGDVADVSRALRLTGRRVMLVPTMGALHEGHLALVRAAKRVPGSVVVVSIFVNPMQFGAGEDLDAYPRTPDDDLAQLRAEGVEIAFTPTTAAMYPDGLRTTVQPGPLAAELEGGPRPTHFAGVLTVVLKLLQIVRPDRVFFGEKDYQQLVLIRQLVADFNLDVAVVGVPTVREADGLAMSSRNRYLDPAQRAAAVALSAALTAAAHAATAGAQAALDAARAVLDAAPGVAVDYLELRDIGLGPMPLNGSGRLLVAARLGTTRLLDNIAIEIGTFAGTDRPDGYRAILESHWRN
In the case of `O=C(CNC1CCCCCC1)Nc1ccc(S(=O)(=O)NC2CC2)cc1`, the inhibition is 2%. `FC(F)(F)c1cc(-c2ccco2)nc(N2CCOCC2)n1`: the inhibition is 2%.

On to `CCOCC(=O)Nc1nc2c(s1)C(=O)CC(C)(C)C2`, for which the inhibition was 5%. With `Cn1c(=O)c2c(nc3sccn32)n(C)c1=O`, the inhibition is 0%. For the compound `Cc1cc(Br)ccc1NC(=O)CNC(=O)CSc1n[nH]c(N)n1`, the inhibition is 6%.

`CCOC(=O)N1CCC(NC(=O)CN2C(=O)CCSc3ccccc32)CC1`: the inhibition was 0%. As to `CCOC(=O)c1ccc(N=c2sc(C(=O)OC)cc(=O)n2Cc2ccco2)cc1`, the inhibition was 0%.

With `COC(=O)Cn1c(CCS(=O)(=O)c2ccc(C)cc2)nc2ccccc21`, the inhibition was 1%.

As for `Cc1ccc(SCCC(=O)N(C)C)cc1`, the inhibition is 0%. For the compound `COc1ccccc1CNC(=O)Nc1cccs1`, the inhibition was 0%.

On to `O=C(CSc1ncccn1)c1ccccc1Br`, for which the inhibition is 7%. With `c1ccc(-c2noc(C34CC5CC(CC(C5)C3)C4)n2)nc1` the figure was 6%; with `Cn1c(=O)c2c(nc(NCCc3ccccc3)n2CC(=O)NCCc2ccccc2)n(C)c1=O`, 0%.

`CC(C[N+](C)(C)C)OC(N)=O` (stereo not given): the inhibition is 0%. In the case of `O=S(=O)(c1ccc(Br)s1)N1CCN(c2ccccc2)CC1`, the inhibition is 0%. Turning to `COC(=O)c1[nH]c(C)c(/C(O)=C2\C(=O)C(=O)N(CCN(C)C)C2c2ccccc2OC)c1C` (stereo not given), the inhibition was 1%.

As to `O=C(Cn1nnc(-c2ccc(CN3CCOCC3)cc2)n1)NC1CCCCC1`, the inhibition was 12%. In the case of `CN(C)S(=O)(=O)NC(c1ccccc1)c1ccccc1`, the inhibition is 4%. For the compound `CCCCC(=O)Nc1nn(CCC)c2nc3ccccc3cc12`, the inhibition was 0%. `Cc1nc(N2CCN(c3ncccn3)CC2)c2oc3ccccc3c2n1`: the inhibition was 2%. As to `COCCOC(=O)/C=C1/NC(=O)CS1`, the inhibition is 0%. With `FC(F)(F)c1cc(-c2ccco2)nc(NCc2ccco2)n1`, the inhibition was 0%. Consider `CCN1C(=O)/C(=C/N(C)c2ccccc2)OC1=S`, for which the inhibition was 4%. Regarding `COCCN(C(=O)c1csnn1)C(C(=O)NC(C)(C)C)c1cccc(OC)c1` (stereo not given), the inhibition is 1%.

Turning to `O=C(c1ccc(-c2ccccc2)cc1)N1CCC(C(=O)N2CCCC2)CC1`, the inhibition is 0%.

`CCN(CC)CCN1C(=O)c2oc3ccc(F)cc3c(=O)c2C1c1ccncc1` (stereo not given): the inhibition is 0%. Turning to `CCOC(=O)C1=C(C)NC(C)=C(C(=O)OCC)C1c1cc(N)ccc1OC(F)F`, the inhibition is 0%. Consider `O=C(C1CCCN(S(=O)(=O)c2cccnc2)C1)N1CCN(c2ccccn2)CC1` (stereo not given), for which the inhibition was 0%. With `Cc1nc(NCc2ccco2)c2oc3ccccc3c2n1`, the inhibition is 4%. Turning to `CCOc1ccc(-c2nnc(N(CC)C(=O)C3CCC3)s2)cc1`, the inhibition was 11%. As to `CC(C)=CCCC(C)CN(C)CCc1ccccn1` (stereo not given), the inhibition was 0%.

`COc1ccc(OC)c(NC(=O)CS(=O)(=O)Cc2nc(-c3ccccc3C)oc2C)c1`: the inhibition is 0%. Consider `ON=C1/C(=N\O)CC2(C/C1=N/O)OCCO2`, for which the inhibition was 0%.

On to `Cc1ccccc1CS(=O)(=O)Cc1ccc(C(=O)NCCCN2CCOCC2)o1`, for which the inhibition was 0%. With `CC(CCc1ccccc1)NC(=O)CSc1nc(N)cc(N)n1` (stereo not given), the inhibition was 0%. With `Cn1c(-c2ccccc2)cnc1SCc1nc2ccccc2c(=O)[nH]1` the figure was 7%; with `O=C(OCc1ccccc1F)c1ccc2c(c1)OCCO2`, 3%; with `CC(C(=O)N1CCc2ccccc21)N1CCc2ccccc2C1` (stereo not given), 3%.

As for `CC(=O)NC1(c2nnnn2CCOC(=O)Nc2ccc(Cl)cc2)CCCCC1`, the inhibition is 1%. For the compound `Cc1cc(NCCN(C)C)n2nc(-c3cccs3)cc2n1`, the inhibition is 0%.
